Pf growth 96h – P. falciparum growth inhibition at 96 hours; 6.9% of 320,000 active; Potency, µM (doses to about 28.7 µM), usual class: inhibitors; P. falciparum luciferase reporter growth, 96 h; AID 504834
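Two parasite generations (96 h, 37 C, 5% CO2) of compound exposure in infected erythrocytes (0.05% parasitemia, 2% hematocrit). Luciferase-reporter P. falciparum; decreased luminescence indicates inhibited growth, aimed at apicoplast-acting delayed death.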
CHX counter – counter-screen for Shiga toxin inhibitors: cycloheximide protein synthesis inhibition; 12% of 300,000 active; max response, %; cell reporter, cycloheximide protein synthesis inhibition counterscreen; in the data active = max response mostly above about 13%, no sharp cut-off; inactive = mostly below about 14%; note: read at 38.3 µM for the half of the compounds with a filed dose
Pf growth 48h – inhibits P. falciparum growth in the first generation, 48 h | 5.9% of 310,000 active | Potency, µM (series often up to 28.7 µM), actives largely listed as inhibitors | P. falciparum luciferase growth in erythrocytes, 48 h
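Here the parasites carry a stable luciferase gene and grow inside erythrocytes in Albumax-based RPMI medium with compound for one erythrocytic cycle. Activity is scored as loss of luminescent signal.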
Shiga toxin inh – Shiga toxin inhibition. inhibition, % at 38.7 µM. Vero cells, Shiga toxin protein synthesis inhibition reporter. 9.2% of 290,000 active; in the data active = inhibition mostly above about 28%, no sharp cut-off; inactive = mostly below about 43%
SARS PLpro yeast – blocks SARS-CoV papain-like protease in a yeast assay. 0.19% of 330,000 active. AID 485353. Potency, µM (doses to about 32.9 µM), actives largely listed as activators. S. cerevisiae expressing SARS-CoV PLpro, growth rescue; calls by dose curve; note: nearly all actives have a fitted effect of over 55% in size
NS1 inh – inhibitors of influenza NS1 protein function | Potency, µM (top dose mostly 46.1 µM) | 0.4% of 270,000 active | AID 2326; calls by dose curve; note: actives are rising curves; nearly all actives have a fitted effect of over 50% in size
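S. cerevisiae expressing influenza A NS1, grown in glucose, washed, then diluted 1:100 into pH 6.0 -URA galactose medium with 23 nl compound. Growth recovery read as OD600; NS1-free strain serves as control.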
Large screens that a line does not name were inactive; ! = a repeat was not active. A selection: hits, their analogues and other compounds. The true share with any hit is near 21%. Unless noted, calls come from the whole dose curve; as a rule, active = well fitted inhibition curve with a large enough effect; inconclusive = small, poorly fitted or top-dose-only effect, or another doubt; inactive = no such curve, though single readings can be large or run the other way.

CCOc1ccc(/C=C/C2=NNC(=O)CC2)cc1	CHX counter 23, Shiga toxin inh 53
CN1CCN(c2ccncc2S(=O)(=O)N2CCN(C)CC2)CC1	none (no result: Pf growth 96h, CHX counter, Pf growth 48h, Shiga toxin inh, SARS PLpro yeast)
O=C(O)CC(C(=O)O)n1nc(-c2ccccc2)cc1-c1ccccc1 (stereo not given)	CHX counter 39
Cc1ccc(N(CC(=O)N2CCN(c3ccccc3F)CC2)S(=O)(=O)c2c(C)noc2C)cc1	Pf growth 96h 9.3µM, Pf growth 48h inconclusive (no result: SARS PLpro yeast)
CCOc1nc2cnccc2n(CC(=O)Nc2cccc(C)c2)c1=O	SARS PLpro yeast inconclusive
COc1ccc(C(C)=O)cc1CSc1nnc(Nc2ccc(C)cc2C)s1	Pf growth 96h inconclusive, Pf growth 48h inconclusive
CCN(CC)c1ccc(/C=C(\C#N)c2nc(-c3cccs3)c(NC(C)=O)s2)cc1	Pf growth 96h 7.4µM, Pf growth 48h 13µM, NS1 inh inconclusive
Cc1cc(NC(=O)c2sccc2C)n(-c2cccc(Cl)c2)n1	NS1 inh inconclusive
CCc1cc(C(=O)Cc2nc3ccccc3[nH]2)c(O)cc1O	CHX counter 40, Shiga toxin inh 143
COc1cccc(/C=N/N2C(=O)CSC2=S)c1O	Pf growth 96h inconclusive, CHX counter 32, Shiga toxin inh 45
Cc1ccc(-c2nnc(SCC(=O)NNC(=O)COc3ccccc3C)n2C)cc1	none
O=C(O)[C@H](Cc1c[nH]c2ccccc12)N1C(=O)c2ccccc2C1=O	none (no result: Pf growth 96h, CHX counter, Pf growth 48h, Shiga toxin inh, SARS PLpro yeast)
O=C(CN1CCN(S(=O)(=O)c2ccc(Cl)cc2)CC1)c1ccc(O)c(O)c1	Pf growth 96h inconclusive
CN(C)CCCN(C(=O)c1ccc(C(=O)c2ccccc2)cc1)c1nc2ccc(F)cc2s1	Pf growth 48h inconclusive
CCOC(=O)c1c(C)oc2c1c(C=NCCO)c(O)c1ccccc12	Pf growth 96h 13.1µM, CHX counter 28.1, Pf growth 48h inconclusive
O=c1oc(-c2ccc([N+](=O)[O-])cc2)nc2ccccc12	Pf growth 96h inconclusive, Pf growth 48h inconclusive (no result: NS1 inh)
Clc1ccc(C(Cn2ccnc2)OCc2c(Cl)cccc2Cl)c(Cl)c1 (stereo not given)	Pf growth 96h 2.94µM, Pf growth 48h 2.33µM (no result: CHX counter, Shiga toxin inh, SARS PLpro yeast, NS1 inh)
CC(C)CC(NC(=O)C1CCC(C)CC1)C(=O)Nc1ccccn1 (stereo not given)	Pf growth 96h inconclusive, CHX counter 27, Shiga toxin inh 131
Cc1ccc(C)c(NC(=O)COC(=O)CNC(=O)c2ccccc2Cl)c1	none
CCOC(=O)c1c(CSC(=N)N)n(-c2ccccc2)c2cc(Br)c(OC(C)=O)cc12	Pf growth 96h 2.1µM, Pf growth 48h 2.9µM, NS1 inh inconclusive
O=[N+]([O-])c1ccc(Nc2nc(NC3CCCCC3)nc(N3CCCC3)n2)cc1	Pf growth 96h inconclusive, Pf growth 48h inconclusive (no result: NS1 inh)
O=C(c1ccccc1OCc1ccc(Cl)cc1)N1CCN(c2ccccn2)CC1	Pf growth 48h inconclusive (no result: CHX counter, Shiga toxin inh, NS1 inh)
CCC(C)(C)c1ccc(OCCCC[n+]2cccc(C)c2)c(C(C)(C)CC)c1	Pf growth 96h inconclusive, Pf growth 48h 2.3µM (no result: NS1 inh)
CNNC(=S)Nc1cccc(C(F)(F)F)c1	Pf growth 96h inconclusive, Pf growth 48h 4.1µM
COc1ccccc1OCCn1c(=O)sc2ccccc21	none
CSc1ccc(/C=C2\CCn3c2nc2cc(C(=O)O)ccc2c3=O)cc1	none
Cc1ccc(NC(=O)CSc2nncn2-c2ccccn2)cc1Cl	none
CCO/C(C)=N/n1c2nc3ccccc3nc2c2c(=O)n(Cc3ccccc3Cl)c(C)nc21	Pf growth 96h inconclusive, Pf growth 48h 0.74µM
Cc1ccccc1CCNC(=O)C1CC(O)CN1C(=O)Nc1ccccc1 (stereo not given)	none
N#C/C(C(=O)Nc1ccc(Cl)cc1)=C(/S)Nc1ccccc1	Pf growth 96h inconclusive
Cc1nc(Nc2ncc(C(=O)Nc3c(C)cccc3Cl)s2)cc(N2CCN(CCO)CC2)n1	Pf growth 96h 7.6µM, Pf growth 48h 9.5µM (no result: CHX counter, Shiga toxin inh, SARS PLpro yeast, NS1 inh)
COc1ccccc1N1CCN(C(=O)c2noc(C(C)C)c2[N+](=O)[O-])CC1	Pf growth 96h 13µM
CN1CC(C(=O)c2ccc(F)cc2)C(c2ccc(F)cc2)C1 (stereo not given)	none (no result: Pf growth 48h)
O=C(Nc1nc2n(n1)C(c1ccccc1)CC(c1ccc(Cl)cc1)N2)c1ccco1 (stereo not given)	Pf growth 96h inconclusive, Pf growth 48h 13.1µM
CC1CN(S(=O)(=O)c2cccc(C(=O)Nc3ccccc3N3CCCC3)c2)CC(C)O1 (stereo not given)	Pf growth 96h inconclusive, Pf growth 48h inconclusive (no result: CHX counter, Shiga toxin inh, NS1 inh)
C=CCn1c(SCc2c(C)noc2C)nc2sc(C)c(C)c2c1=O	Pf growth 96h 9.3µM (no result: Pf growth 48h)
CCOC(=O)N1CCN(c2ccc(C(=O)CC)cc2F)CC1	none
Cc1ccc2cc(CNC(C)(C)C)c(=O)[nH]c2c1	CHX counter 18 (no result: Pf growth 96h)
O=C(OCc1cnc(Cl)s1)c1cccs1	none
N#C/C(=C\c1cccc([N+](=O)[O-])c1)C(=O)Nc1cccnc1	none (no result: NS1 inh)
CC1(C)CC(=O)c2c(O)cc(OCC(=O)N3CCN(c4ccccc4)CC3)cc2O1	Pf growth 96h inconclusive
CC1CCCN(c2ccc(C(=O)NCC3CCCO3)cn2)C1 (stereo not given)	CHX counter 24.8
CC(OC(=O)CCN=C1NS(=O)(=O)c2ccccc21)C(=O)N(C)C1CCCCC1 (stereo not given)	Pf growth 48h inconclusive (no result: CHX counter, Shiga toxin inh, NS1 inh)
c1cnc2c(c1)ccc1cccnc12	Pf growth 96h 3.3µM, CHX counter active!, Pf growth 48h 5.9µM
Cc1ccc(/C=N/NC(=O)c2cccc(NC(=O)c3ccccc3C)c2)o1	none
Cc1noc(C)c1COc1ccccc1C(=O)NCCOc1ccccc1F	none (no result: CHX counter, Shiga toxin inh, NS1 inh)
CCC(C(=O)NC1CCCC1)N(Cc1ccco1)C(=O)Cn1nnc(-c2ccc(C)cc2)n1 (stereo not given)	Pf growth 96h 9.3µM, Pf growth 48h inconclusive
Cc1c(C(=O)N(C)C2CCCCC2)sc2ncnc(N3CCN(c4ccccc4)CC3)c12	Pf growth 48h inconclusive
CCN(CC)c1ccc(/C=N/NC(=S)NCc2ccc(OC)cc2)cc1	Pf growth 96h inconclusive, Pf growth 48h inconclusive, NS1 inh inconclusive
CCn1nc(C)c(CNC(=O)c2cc(COc3ccc(F)cc3Cl)on2)c1C	none
C=CCN=c1scc(-c2ccc3c(c2)NC(=O)CO3)n1/N=C(\C)c1ccccn1	Pf growth 96h inconclusive, Pf growth 48h inconclusive (no result: NS1 inh)
COc1ccc(CCNC(=O)C(=O)NCC2OCCN2S(=O)(=O)c2ccccc2)cc1 (stereo not given)	none
O=C(NNC(=S)Nc1cccc(C(F)(F)F)c1)c1ccc(Cl)cc1Cl	none
CCCCCCCCCC[N+](C)(C)CCCCCCCCCC	Pf growth 96h 1.69µM, Pf growth 48h 1.69µM (no result: CHX counter, Shiga toxin inh, SARS PLpro yeast, NS1 inh)
CC(C)(C)c1ccc(OCC(=O)N2CCN(c3ccccn3)CC2)cc1	Pf growth 96h inconclusive, Pf growth 48h inconclusive (no result: CHX counter, Shiga toxin inh, NS1 inh)
Cc1ccc(NC(=O)C2CCCN(C(=O)c3ccc(Cl)cc3)C2)cc1S(=O)(=O)N1CCOCC1 (stereo not given)	Pf growth 96h 7.4µM, Pf growth 48h inconclusive (no result: NS1 inh)
Cc1cc[n+](-c2[nH]c(=O)sc2/C=N/N=C(\[O-])c2ccncc2)cc1	Pf growth 96h inconclusive
O=C(/C=C/c1ccc(Cl)cc1)Nc1nccs1	Pf growth 96h inconclusive, CHX counter 54, Shiga toxin inh 70 (no result: NS1 inh)
O=C(c1cccs1)n1nc(-c2ccco2)nc1SCc1ccccc1	Pf growth 96h inconclusive, CHX counter 25.8, Shiga toxin inh 41.0 (no result: Pf growth 48h)
CCN(Cc1ccccc1)Cc1ccc(OCc2ccccc2)cc1	CHX counter 15.0
CC(=O)NCC(=O)N1CCCC(C(=O)c2ccc(Oc3ccccc3)cc2)C1 (stereo not given)	none
COc1ccc(S(=O)(=O)N2c3ccc(Cl)cc3[C@](O)(c3ccccc3Cl)[C@@H]2C(=O)N2CCC[C@H]2C(N)=O)cc1OC	Pf growth 96h 9.5µM, Pf growth 48h inconclusive (no result: CHX counter, Shiga toxin inh, SARS PLpro yeast, NS1 inh)
CCN(C(=O)c1ccc2c(=O)n3c(nc2c1)CCCCC3)c1ccccc1C	Pf growth 96h inconclusive
